Read-out in experiment [1]: organic anion transporter (SLCO1B1), SLCO1B1 (gene 10599)
Description: CLD_SLCO1B1_24hr: CellzDirect (CLD) Gene Expression Assay for organic anion transporter (SLCO1B1) at 24 hours (AID 2283690). The essentials: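 Primary human hepatocytes (two donor preparations) dosed daily for two days with chemicals at multiple concentrations, 0.2% DMSO vehicle. SLCO1B1 mRNA at 24 h measured by qNPA chemiluminescence; induction fitted relative to DMSO.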

Read-out in experiment [2]: Cytochrome P450 2C19 (Homo sapiens) (UniProt P33261)
Description: CLD_CYP2C19_48hr: CellzDirect (CLD) Gene Expression Assay for xenobiotic metabolism (CYP2C19) at 48 hours (AID 2283700).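 Also: fitted upward so actives raise CYP2C19 mRNA above the 0.2% DMSO vehicle.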 The essentials:
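Primary human hepatocytes (two donor preparations) dosed daily for two days, harvested at 48 h; CYP2C19 mRNA induction measured by qNPA chemiluminescence. Gain-of-signal fitted relative to 0.2% DMSO vehicle as baseline.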

Read-out in experiment [3]: xenobiotic metabolism (CYP1A2), CYP1A2 (gene 1544)
Description: CLD_CYP1A2_48hr: CellzDirect (CLD) Gene Expression Assay for xenobiotic metabolism (CYP1A2) at 48 hours (AID 2283703). In a few lines: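 Primary human hepatocytes from two donor preparations were dosed daily for two days at multiple concentrations in 0.2% DMSO vehicle. CYP1A2 mRNA was measured at 48 hours by chemiluminescent quantitative nuclease protection assay, with gain of signal fitted versus DMSO and cytotoxicity annotated from morphology.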

Read-out in experiment [4]: Broad substrate specificity ATP-binding cassette transporter ABCG2 (Homo sapiens) (UniProt Q9UNQ0)
Put plainly: CLD_ABCG2_48hr: CellzDirect (CLD) Gene Expression Assay for ABC Transporter (ABCG2) at 48 hours (AID 2283704). In a few lines:
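Primary human hepatocytes from two donors, dosed daily for 2 days, 0.2% DMSO vehicle, several concentrations. ABCG2 mRNA at 48 h by qNPA chemiluminescence, gain fitted versus DMSO; cytotoxicity flagged by morphology.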

Read-out in experiment [5]: xenobiotic metabolism (CYP1A1), CYP1A1 (gene 1543)
Description: CLD_CYP1A1_48hr: CellzDirect (CLD) Gene Expression Assay for xenobiotic metabolism (CYP1A1) at 48 hours (AID 2283705). In a few lines: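 Primary human hepatocytes from two donors dosed daily for two days at multiple concentrations, 0.2% DMSO vehicle; CYP1A1 mRNA induction at 48 h by qNPA chemiluminescence. Cytotoxicity noted by phase-contrast morphology.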

Read-out in experiment [6]: Glyceraldehyde-3-phosphate dehydrogenase (Homo sapiens) (UniProt P04406)
Description: CLD_GAPDH_48hr: CellzDirect (CLD) Gene Expression Assay for Baseline Control (Glyceraldehyde 3-phosphate dehydrogenase) at 48 hours (AID 2283706).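 Also: active means higher GAPDH mRNA than DMSO vehicle.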 In a few lines:
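Primary human hepatocytes dosed daily for two days with fresh chemical at multiple concentrations, 0.2% DMSO vehicle; GAPDH mRNA measured at 48 h by quantitative nuclease protection assay with chemiluminescence, fitted upward relative to DMSO as background control.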

Read-out in experiment [7]: sulfotransferase (SULT2A), SULT2A1 (gene 6822)
Put plainly: CLD_SULT2A_24hr: CellzDirect (CLD) Gene Expression Assay for sulfotransferase (SULT2A) at 24 hours (AID 2283694). The essentials: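 Primary human hepatocytes from two donor preparations were dosed daily with fresh solutions, vehicle 0.2% DMSO. At 24 h, lysates went to quantitative nuclease protection (qNPA) with S1 digestion and chemiluminescent readout. Cytotoxicity was annotated from phase-contrast morphology.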

Read-out in experiment [8]: alkyl and aryl transferase (GSTA2), GSTA2 (gene 2939)
Put plainly: CLD_GSTA2_48hr: CellzDirect (CLD) Gene Expression Assay for alkyl and aryl transferase (GSTA2) at 48 hours (AID 2283708).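 Also: active means mRNA induction above DMSO vehicle baseline.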 The essentials: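 Primary human hepatocytes dosed daily for two days (0.2% DMSO vehicle), harvested at 48 h. GSTA2 mRNA induction measured by quantitative nuclease protection assay with chemiluminescent imaging, fitted for gain of signal relative to DMSO.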

Read-out in experiment [9]: glucuronosyltransferase (UGT1A1), UGT1A1 (gene 54658)
Description: CLD_UGT1A1_24hr: CellzDirect (CLD) Gene Expression Assay for glucuronosyltransferase (UGT1A1) at 24 hours (AID 2283696). The essentials:
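Primary human hepatocytes from two donor preparations were dosed (0.2% DMSO vehicle) and harvested at 24 h; UGT1A1 mRNA induction was quantified by chemiluminescent qNPA, fitted as gain relative to DMSO.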

Read-out in experiment [10]: xenobiotic metabolism (CYP2C9), CYP2C9 (gene 1559)
Put plainly: CLD_CYP2C9_48hr: CellzDirect (CLD) Gene Expression Assay for xenobiotic metabolism (CYP1A2) at 48 hours (AID 2283701; active = hit-call score of the fitted dose curve at least 0.9, where 1 is the maximum; inactive = score below 0.9). In a few lines: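 Primary human hepatocytes (two donor preparations) dosed daily for two days with test chemicals, 0.2% DMSO vehicle; harvested at 48 h. mRNA induction quantified by qNPA chemiluminescence, fitted for gain of signal against DMSO baseline; cytotoxicity annotated from phase-contrast morphology.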

Inconclusive results are not listed. Some structures have more than one record in an assay (separate samples or runs), and their calls can disagree. The source made the active and inactive calls. The calls were made as follows, unless noted: active = hit-call score of the fitted dose curve at least 0.9, where 1 is the maximum; inconclusive = response in the unintended direction; inactive = score below 0.9.

Cytochrome P450 2C19 (Homo sapiens), sequence (P33261 whole entry, looked up): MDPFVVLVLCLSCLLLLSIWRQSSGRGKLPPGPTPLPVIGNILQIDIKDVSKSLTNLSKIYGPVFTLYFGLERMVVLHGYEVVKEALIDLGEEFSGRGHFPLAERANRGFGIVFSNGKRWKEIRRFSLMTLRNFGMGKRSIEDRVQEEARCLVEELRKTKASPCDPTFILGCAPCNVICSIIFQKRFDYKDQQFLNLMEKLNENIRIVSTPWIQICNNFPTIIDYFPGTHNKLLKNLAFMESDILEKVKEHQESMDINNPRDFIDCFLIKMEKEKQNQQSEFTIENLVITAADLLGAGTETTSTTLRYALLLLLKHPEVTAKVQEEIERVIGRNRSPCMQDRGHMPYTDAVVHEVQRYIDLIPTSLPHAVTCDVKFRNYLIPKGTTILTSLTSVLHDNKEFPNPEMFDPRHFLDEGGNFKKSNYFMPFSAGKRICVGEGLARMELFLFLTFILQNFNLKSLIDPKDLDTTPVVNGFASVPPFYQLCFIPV
Glyceraldehyde-3-phosphate dehydrogenase (Homo sapiens), sequence (P04406 whole entry, looked up): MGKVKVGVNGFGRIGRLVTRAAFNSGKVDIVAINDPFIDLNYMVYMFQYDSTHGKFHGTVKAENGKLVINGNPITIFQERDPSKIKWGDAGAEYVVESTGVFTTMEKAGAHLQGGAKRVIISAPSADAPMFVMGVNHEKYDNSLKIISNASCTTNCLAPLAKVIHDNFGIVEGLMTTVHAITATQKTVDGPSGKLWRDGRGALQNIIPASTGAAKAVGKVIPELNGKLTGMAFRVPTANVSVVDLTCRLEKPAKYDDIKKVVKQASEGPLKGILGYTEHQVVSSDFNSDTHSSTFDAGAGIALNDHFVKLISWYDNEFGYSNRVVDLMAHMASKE
Broad substrate specificity ATP-binding cassette transporter ABCG2 (Homo sapiens), sequence (Q9UNQ0 whole entry, looked up): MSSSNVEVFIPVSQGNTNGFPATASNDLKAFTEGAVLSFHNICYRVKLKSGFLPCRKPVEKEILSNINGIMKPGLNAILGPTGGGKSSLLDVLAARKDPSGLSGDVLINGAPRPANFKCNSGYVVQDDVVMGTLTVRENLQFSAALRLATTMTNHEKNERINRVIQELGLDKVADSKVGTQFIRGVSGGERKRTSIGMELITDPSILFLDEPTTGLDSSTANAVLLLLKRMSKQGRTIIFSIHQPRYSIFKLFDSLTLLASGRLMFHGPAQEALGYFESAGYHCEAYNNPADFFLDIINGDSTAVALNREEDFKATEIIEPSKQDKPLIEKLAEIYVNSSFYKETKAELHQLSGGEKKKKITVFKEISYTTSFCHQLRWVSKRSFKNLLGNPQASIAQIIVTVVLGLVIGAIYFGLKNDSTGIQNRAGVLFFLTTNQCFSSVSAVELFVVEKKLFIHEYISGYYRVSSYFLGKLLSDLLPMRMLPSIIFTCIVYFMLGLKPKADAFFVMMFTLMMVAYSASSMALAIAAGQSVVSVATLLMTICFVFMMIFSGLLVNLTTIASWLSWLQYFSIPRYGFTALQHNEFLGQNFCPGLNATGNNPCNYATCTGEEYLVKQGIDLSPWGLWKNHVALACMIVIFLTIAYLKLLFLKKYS

On to `COC(=O)c1ccc(I)cc1S(=O)(=O)NC(=O)Nc1nc(C)nc(OC)n1`, for which the compound was classed as inactive in experiment [1], in experiment [2], in [4] and in experiment [6]. Further, the AC50 in [3] and in [5] was 20 µM (active) throughout.
Regarding `c1ccc(Nc2ccccc2)cc1`, the compound was classed as inactive in experiment [1], in [7], in experiment [2], in experiment [5] and in [8]. Also, the AC50 in experiment [3] is 4.82 µM (active).
Take `CCOC(=O)[C@H](C)Oc1ccc(Oc2nc3ccc(Cl)cc3o2)cc1`: the compound was classed as inactive in [1], in experiment [7], in experiment [5], in experiment [6] and in experiment [8]. Moreover, in experiment [3], the half-maximal activity concentration (AC50) was 20 µM (active).
For the compound `COc1c(Cl)ccc(Cl)c1C(=O)O`, the compound was called inactive in experiment [7], in [9], in [2], in [3], in experiment [4] and in experiment [8]. The AC50 in experiment [10] was 0.0267 µM (active).
Consider `CCCCC(CC)COC(=O)c1ccccc1C(=O)O` (stereo not drawn), for which the compound was called inactive in experiment [1], in experiment [7], in experiment [2], in [3], in [5] and in [6]. Moreover, in experiment [8], the compound was classed as inactive.
Regarding `CCCOC(=O)NCCCN(C)C`, the result in [1], in experiment [7], in [2], in experiment [3], in [4] and in experiment [5] was inactive. The result in experiment [6] and in experiment [8] was inactive.
On to `CCNc1nc(N)nc(Cl)n1`, for which the outcome in [1], in experiment [4], in experiment [5], in experiment [6] and in experiment [8] was inactive. The AC50 in [3] was 3.97 µM (active).
Turning to `C#CCOC(=O)[C@@H](C)Oc1ccc(Oc2ncc(Cl)cc2F)cc1`, the compound was called inactive in experiment [1], in [7], in experiment [2], in [3], in experiment [4] and in experiment [6]. Also, in [8], the result was inactive.
On to `CCCN(CCC)C(=O)SCC`, for which the call in [1], in experiment [7], in experiment [2], in experiment [3], in experiment [4] and in [6] was inactive. Moreover, the result in [8] was inactive. Besides, the AC50 in experiment [3] was 6.32 µM (active).
On to `CCOC(=O)C(C)Oc1ccc(Oc2cnc3cc(Cl)ccc3n2)cc1` (stereo not drawn), for which the result in experiment [7], in [2] and in experiment [3] was inactive.
For `COCCO`, the result in experiment [1], in experiment [7], in experiment [3], in [4], in experiment [5] and in experiment [6] was inactive. Besides, the result in experiment [8] was inactive.
For the compound `COC(=O)CSc1cc(N=c2sc(=O)n3n2CCCC3)c(F)cc1Cl`, the compound was called inactive in experiment [7], in experiment [2], in experiment [3] and in experiment [5]. Also, the concentration at half-maximal activity (AC50) in [10] is 9.13 µM (active).
Consider `CCC(C)OC(=O)N1CCCCC1CCO` (stereo not drawn), for which the outcome in [1], in experiment [7], in experiment [2], in experiment [3], in experiment [4] and in experiment [5] was inactive. For the same compound, the result in experiment [6] and in experiment [8] was inactive.
For the compound `COC(=O)c1ccccc1S(=O)(=O)NC(=O)Nc1nc(OC(F)F)cc(OC(F)F)n1`, the outcome in experiment [7], in experiment [2] and in experiment [5] was inactive. Besides, the AC50 in experiment [3] was 11 µM (active).
Consider `O=C(Nc1ccc([N+](=O)[O-])cc1Cl)c1cc(Cl)ccc1O`, for which the result in experiment [1], in experiment [7] and in experiment [8] was inactive. Moreover, the AC50 in experiment [3] was 0.549 µM (active); in experiment [5] it was 3.55 µM (active).
As for `OB(O)O`, the compound was classed as inactive in experiment [7], in experiment [2], in experiment [3], in [5] and in experiment [6].
`CC1(C)C(C=C(Cl)Cl)C1C(=O)OCc1cccc(Oc2ccccc2)c1` (stereo not drawn): the result in experiment [1], in [2], in [4], in experiment [5], in experiment [6] and in experiment [8] was inactive. Moreover, in [3], the AC50 was 9.51 µM (active).
As for `CCOC(=O)C(C)Oc1ccc(Oc2nc3ccc(Cl)cc3o2)cc1` (stereo not drawn), the compound was called inactive in [1], in experiment [7], in [2], in [3], in experiment [4] and in [5]. For the same compound, the outcome in experiment [6] and in [8] was inactive.
Consider `CCCCCCC(C)OC(=O)COc1nc(F)c(Cl)c(N)c1Cl` (stereo not drawn), for which the compound was called inactive in [1], in experiment [7], in [2], in experiment [3], in [6] and in experiment [8].
Take `COC(=O)c1cccc(C)c1S(=O)(=O)NC(=O)Nc1nc(OCC(F)(F)F)nc(N(C)C)n1`: the call in experiment [1], in experiment [7], in experiment [2] and in experiment [6] was inactive. The half-maximal activity concentration (AC50) was 5.82 µM (active) in experiment [3] and 8.53 µM (active) in experiment [5].
For the compound `CCSC(=O)N(CC(C)C)CC(C)C`, the result in experiment [1], in experiment [2], in experiment [3], in experiment [6] and in [8] was inactive.
Consider `CCC(O)=C1C(=O)CC(C(=O)O)CC1=O` (stereo not drawn), for which the compound was classed as inactive in experiment [1], in experiment [2], in [3], in experiment [4], in experiment [5] and in experiment [6].
Regarding `CCCCOC(=O)[C@@H](C)Oc1ccc(Oc2ccc(C(F)(F)F)cn2)cc1`, the compound was classed as inactive in experiment [1], in experiment [7], in [2], in [3], in experiment [5] and in experiment [8].
On to `CCCCC(CC)CN1C(=O)C2C3C=CC(C3)C2C1=O` (stereo not drawn), for which the outcome in [7], in [9], in experiment [4] and in [8] was inactive. Besides, the AC50 in [3] was 12.6 µM (active); in experiment [5] it was 33.7 µM (active).
